Source: PubChem BioAssay AID1159580 (chemical genetic matrix, 2015)
Screen size: about 5,500 compounds; about 2,000 (36%) were called active. Another 18% or so got no clear call; they are omitted. No stated cut-off is given here; in the data, active means normalized growth mostly below about 0.91 (no sharp cut-off); inconclusive means no clear call, values can overlap the other calls; inactive means mostly above about 0.92. This is one part of the list.

Experiment: chemical genetic growth profiling, strain panel (AID 1159580);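 further: tested at 20 µM; growth read once vehicle control cultures reached saturation at 30 °C; 1 = growth at the plate median or of vehicle wells; lower values mean less growth of the strain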
Settings: growth OD

Measured: normalized growth

O=C(CCc1ccc(O)cc1)c1c(O)cc(O)cc1O[C@@H]1O[C@H](CO)[C@@H](O)[C@H](O)[C@H]1O
inactive: S. cerevisiae deletion strains, locus YJR075W, strain HOC1, active compounds read low 1.05 | S. cerevisiae deletion strains, locus YKL009W, strain mrt4, active compounds read low 0.978 | S. cerevisiae deletion strains, locus YKL068W, active compounds read low 1 | S. cerevisiae deletion strains, locus YKL085W, strain MDH1 (second series), active compounds read low 0.988 | S. cerevisiae deletion strains, locus YKL085W, strain MDH1, active compounds read low 0.988 | S. cerevisiae deletion strains, locus YKL160W, strain elf1, active compounds read low 1.01 | S. cerevisiae deletion strains, locus YKR001C, strain vps1, active compounds read low 1 | S. cerevisiae deletion strains, locus YKR026C, strain gcn3, active compounds read low 1.01 | S. cerevisiae deletion strains, locus YKR091W, strain srl3, active compounds read low 1.01 | S. cerevisiae deletion strains, locus YLL001W, strain dnm1, active compounds read low 1.01 | S. cerevisiae deletion strains, locus YLL026W, active compounds read low 1.02 | S. cerevisiae deletion strains, locus YLL041C, strain sdh2, active compounds read low 1.01 | S. cerevisiae deletion strains, locus YLR027C, strain aat2, active compounds read low 1.01 | S. cerevisiae deletion strains, locus YLR039C, strain RIC1, active compounds read low 1.08 | S. cerevisiae deletion strains, locus YLR058C, strain SHM2, active compounds read low 1.01 | S. cerevisiae deletion strains, locus YLR102C, strain apc9, active compounds read low 1.01 | S. cerevisiae deletion strains, locus YLR113W, strain HOG1, active compounds read low 0.956 | S. cerevisiae deletion strains, locus YLR221C, strain rsa3, active compounds read low 1.02 | S. cerevisiae deletion strains, locus YLR258W, strain gsy2, active compounds read low 1.04 | S. cerevisiae deletion strains, locus YLR262C, strain YPT6 (second series), active compounds read low 1.02 | S. cerevisiae deletion strains, locus YLR262C, strain YPT6, active compounds read low 1.14 | S. cerevisiae deletion strains, locus YLR268W, strain sec22, active compounds read low 1 | S. cerevisiae deletion strains, locus YLR320W, strain mms22, active compounds read low 1.02 | S. cerevisiae deletion strains, locus YLR330W, strain CHS5, active compounds read low 1.01 | S. cerevisiae deletion strains, locus YLR342W, strain FKS1 (second series), active compounds read low 1.01 | S. cerevisiae deletion strains, locus YLR342W, strain FKS1, active compounds read low 1.02 | S. cerevisiae deletion strains, locus YLR357W, strain rsc2, active compounds read low 1 | S. cerevisiae deletion strains, locus YLR370C, strain arc18, active compounds read low 1.01 | S. cerevisiae deletion strains, locus YLR371W, strain rom2, active compounds read low 0.997 | S. cerevisiae deletion strains, locus YLR384C, strain iki3, active compounds read low 1.03 | S. cerevisiae deletion strains, locus YLR418C, strain cdc73, active compounds read low 1.03 | S. cerevisiae deletion strains, locus YML016C, strain PPZ1, active compounds read low 1.02 | S. cerevisiae deletion strains, locus YML032C, strain rad52, active compounds read low 0.986 | S. cerevisiae deletion strains, locus YML120C, strain ndi1, active compounds read low 1.01 | S. cerevisiae deletion strains, locus YML124C, strain tub3, active compounds read low 0.993 | S. cerevisiae deletion strains, locus YMR058W, strain fet3, active compounds read low 1.02 | S. cerevisiae deletion strains, locus YMR078C, strain ctf18, active compounds read low 0.991 | S. cerevisiae deletion strains, locus YMR125W, strain sto1, active compounds read low 1.02 | S. cerevisiae deletion strains, locus YMR129W, active compounds read low 1.01 | S. cerevisiae deletion strains, locus YMR205C, strain PFK2, active compounds read low 1.02 | S. cerevisiae deletion strains, locus YMR223W, strain ubp8, active compounds read low 0.992 | S. cerevisiae deletion strains, locus YMR231W, strain pep5, active compounds read low 1.01 | S. cerevisiae deletion strains, locus YMR263W, strain SAP30, active compounds read low 1.03 | S. cerevisiae deletion strains, locus YMR307W, strain GAS1, active compounds read low 1.23 | S. cerevisiae deletion strains, locus YNL067W, strain RPL9B, active compounds read low 1.04 | S. cerevisiae deletion strains, locus YNL071W, strain lat1, active compounds read low 1.01 | S. cerevisiae deletion strains, locus YNL153C, strain GIM3, active compounds read low 1.04 | S. cerevisiae deletion strains, locus YNL183C, strain NPR1, active compounds read low 0.937 | S. cerevisiae deletion strains, locus YNL209W, strain ssb2, active compounds read low 1.01 | S. cerevisiae deletion strains, locus YNL233W, strain BNI4, active compounds read low 1.03 | S. cerevisiae deletion strains, locus YNL248C, strain rpa49, active compounds read low 1.01 | S. cerevisiae deletion strains, locus YNL250W, strain rad50, active compounds read low 0.986 | S. cerevisiae deletion strains, locus YNL271C, strain bni1, active compounds read low 0.992 | S. cerevisiae deletion strains, locus YNL298W, strain CLA4, active compounds read low 0.998 | S. cerevisiae deletion strains, locus YNL307C, strain MCK1, active compounds read low 0.991 | S. cerevisiae deletion strains, locus YNL322C, strain KRE1 (second series), active compounds read low 1.02 | S. cerevisiae deletion strains, locus YNL322C, strain KRE1, active compounds read low 1.02 | S. cerevisiae deletion strains, locus YNR049C, strain mso1, active compounds read low 1.02 | S. cerevisiae deletion strains, locus YNR052C, strain pop2, active compounds read low 0.982 | S. cerevisiae deletion strains, locus YOL012C, strain htz1 0.98 | S. cerevisiae deletion strains, locus YOL147C, strain pex11, active compounds read low 0.996 | S. cerevisiae deletion strains, locus YOR001W, strain rrp6, active compounds read low 1.04 | S. cerevisiae deletion strains, locus YOR061W, strain CKA2, active compounds read low 1.02 | S. cerevisiae deletion strains, locus YOR069W, strain VPS5, active compounds read low 1.01 | S. cerevisiae deletion strains, locus YOR070C, strain gyp1, active compounds read low 1 | S. cerevisiae deletion strains, locus YOR080W, strain dia2, active compounds read low 1.03 | S. cerevisiae deletion strains, locus YOR083W, strain WHI5, active compounds read low 1.01 | S. cerevisiae deletion strains, locus YOR106W, strain vam3, active compounds read low 1.01 | S. cerevisiae deletion strains, locus YOR136W, strain idh2, active compounds read low 0.994 | S. cerevisiae deletion strains, locus YOR144C, strain elg1, active compounds read low 1 | S. cerevisiae deletion strains, locus YOR184W, strain ser1, active compounds read low 1.03 | S. cerevisiae deletion strains, locus YOR231W, strain MKK1, active compounds read low 0.993 | S. cerevisiae deletion strains, locus YOR265W, strain rbl2, active compounds read low 1.01 | S. cerevisiae deletion strains, locus YOR270C, strain vph1, active compounds read low 1.03 | S. cerevisiae deletion strains, locus YOR290C, strain snf2, active compounds read low 0.988 | S. cerevisiae deletion strains, locus YOR316C, strain cot1, active compounds read low 1.02 | S. cerevisiae deletion strains, locus YPL051W, strain arl3, active compounds read low 1.01 | S. cerevisiae deletion strains, locus YPL078C, strain atp4, active compounds read low 1.02 | S. cerevisiae deletion strains, locus YPL106C, strain sse1, active compounds read low 1.02 | S. cerevisiae deletion strains, locus YPL240C, strain hsp82, active compounds read low 1.01 | S. cerevisiae deletion strains, locus YPL241C, strain CIN2, active compounds read low 1.02 | S. cerevisiae deletion strains, locus YPL256C, strain CLN2, active compounds read low 0.966 | S. cerevisiae deletion strains, locus YPR119W, strain clb2, active compounds read low 0.992 | S. cerevisiae deletion strains, locus YPR141C, strain kar3, active compounds read low 0.987 | S. cerevisiae deletion strains, locus YPR163C, strain tif3, active compounds read low 0.993 | S. cerevisiae deletion strains, locus YPR167C, strain met16, active compounds read low 1.01 | S. cerevisiae deletion strains, strain wtn01, active compounds read low 1 | S. cerevisiae strains, strain wild type, active compounds read low 1.02
